Experimental data as given in PubChem BioAssay (NCATS).
Records with an inconclusive call do not appear. Calls of active or inactive are those of the source. Unless noted, calls come from the whole dose curve; as a rule, active = well fitted curve in the direction sought with a large enough effect; inconclusive = small, poorly fitted or top-dose-only effect, or another doubt; inactive = no such curve, though single readings can be large; an effect the other way counts as inactive or inconclusive.

What was measured:
[1] = biological target: Cytochrome P450 1A2 (Homo sapiens) (UniProt P05177); test: p450-cyp1a2 (AID 410; calls by dose curve; note: potency is the fitted concentration of half-maximal effect)
Summary of the method: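 20nM CYP1A2, 100uM Luciferin-ME (=Km), 100mM KPO4; cpd 10 min RT; +NADPH regen, 60 min RT; stop/detect 20 min; luminescence. Normalized to furafylline 57 uM = full inhibition.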

[2] = biological target: Glucocorticoid receptor (Homo sapiens) (UniProt P04150); test: GR-GFP Redistribution (AID 450;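 active = compounds whose dose series gives a full or clear partial fitted curve of increased nuclear translocation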; note: potency is the fitted concentration of half-maximal effect)
[3] = biological target: Glucocorticoid receptor (Homo sapiens) (UniProt P04150); test: GR-EFC Redistribution (AID 451; calls by dose curve; note: potency is the fitted concentration of half-maximal effect); settings: CHO-K1 GR-EFC translocation, beta-gal luminescence, 2 h
Summary of the method: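 Translocation of GR-ED fusion to nuclear EA restores b-gal, read by luminescence after 1 h room-temperature detection. Engineered CHO-K1 biosensor cells, 1,000/well, exposed 2 h at 37 C to titrations up to 46 uM final.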

[4] = biological target: Mitogen-activated protein kinase 10 (Mus musculus) (UniProt Q61831); test: JNK3 AlphaScreen Assay (AID 530; active = well fitted curve in either direction with a large enough effect, not every such curve was filed as active;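 note: kinase came from lysate of stimulated human HepG2 cells; signal reports phosphorylation of biotinylated GST-cJun 1-79 at Ser73 with 10 µM ATP; series mostly up to about 57 µM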)
Summary of the method: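 Kinase buffer: 20 mM Tris-HCl pH 7.6, 10 mM MgCl2, 1 mM DTT, 0.1 mM Na3VO4, 0.01% Tween-20; ATP 10 uM. Substrate biotin-GST-cJun(1-79), enzyme from activated HepG2 lysates. Detection by Ser73 phospho-antibody AlphaScreen.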

[5] = biological target: Cytochrome P450 2C9 (Homo sapiens) (UniProt P11712); test: qHTS Assay for Inhibitors and Substrates of Cytochrome P450 2C9 (AID 883); note: nearly all actives have a fitted effect of over 60% in size; note: potency is the fitted concentration of half-maximal effect
Summary of the method: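 Turnover of Luciferin-H (100uM, KM) by 10nM human CYP2C9 was measured over 60 min at 37C with NADPH regeneration; inhibitors and some substrates reduce luminescence. Data normalized to sulphaphenazole 57uM.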

[6] = biological target: Cytochrome P450 2D6 (Homo sapiens) (UniProt P10635); test: qHTS Assay for Inhibitors and Substrates of Cytochrome P450 2D6 (AID 891); note: nearly all actives have a fitted effect of over 60% in size; note: potency is the fitted concentration of half-maximal effect
Summary of the method: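 Luminescent read-out of luciferin formed by 5 nM human CYP2D6 demethylating 30 uM Luciferin-ME EGE (Km level) over 60 min at room temperature after NADPH regeneration addition. Data normalized to full inhibition by 1.43 uM quinidine.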

[7] = biological target: Cytochrome P450 2C19 (Homo sapiens) (UniProt P33261); test: qHTS Assay for Inhibitors and Substrates of Cytochrome P450 2C19 (AID 899); note: nearly all actives have a fitted effect of over 60% in size; note: potency is the fitted concentration of half-maximal effect
Summary of the method: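 Reactions contain 5nM enzyme, 10uM Luciferin-H EGE (KM) and 50mM KPO4; compound preincubates 10 min at 37C, NADPH regeneration starts turnover for 60 min. Luminescence after detection reagent gives activity.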

[8] = biological target: 3',5'-cyclic-AMP phosphodiesterase 4B (Homo sapiens) (UniProt Q07343); test: qHTS Assay for Inhibitors of PDE-IV (AID 607; active = well fitted activation curve with a large enough effect in the main read-out, with a control signal flat, not every such curve was filed as active; note: potency is the fitted concentration of half-maximal effect)
Summary of the method: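 ACTOne HEK293 cells carry a modified cAMP-gated CNG channel and express endogenous PDE4; plated 1000 cells/well, compounds up to 22.9 uM final. Membrane-potential dye fluorescence (ex 535/em 590) was read; parental cells received 10 uM forskolin + 100 uM RO 20-1724.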

[9] = biological target: Cytochrome P450 3A4 (Homo sapiens) (UniProt P08684); test: qHTS Assay for Activators of Cytochrome P450 3A4 (AID 885); note: nearly all actives have a fitted effect of over 65% in size
Summary of the method: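 CYP3A4 activity: Luciferin-PPXE O-dealkylation, 25uM substrate, 200mM KPO4, RT throughout. Read-out is luciferase luminescence; higher values reflect activation.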

[10] = biological target: Ubiquitin carboxyl-terminal hydrolase 1 (Homo sapiens) (UniProt O94782); test: Inhibitors of USP1/UAF1: Pilot qHTS (AID 504865);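 note: rhodamine fluorescence freed from ubiquitin-rhodamine substrate followed over time; top concentration of the series differs between compounds; nearly all actives have a fitted effect of over 35% in size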
Summary of the method: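 1nM USP1/UAF1 + cpd, 15 min RT; start w/ Ub-Rho 150nM final; kinetic FL 480/540 nm, 6 reads q60 s. Buffer 50mM HEPES pH 7.8, 0.5mM EDTA, 1mM TCEP, 0.01% Tween-20, 0.1 mg/ml BSA.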

[11] = biological target: DNA dC->dU-editing enzyme APOBEC-3G (Homo sapiens) (UniProt Q9HC16); test: qHTS for inhibitors of Vif-A3G interactions: Validation (AID 588379)
Summary of the method: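 Yellow fluorescence (Ex 488, Em 500-530) of Vif-coexpressing HeLa A3G-eYFP cells, scanned by Acumen cytometer, reports blocked A3G degradation. Cells plated at 700/well overnight at 37 deg C before compound addition, then a further overnight compound incubation at 37 deg C.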

Measured: Potency

3',5'-cyclic-AMP phosphodiesterase 4B (Homo sapiens), sequence (Q07343 whole entry, looked up): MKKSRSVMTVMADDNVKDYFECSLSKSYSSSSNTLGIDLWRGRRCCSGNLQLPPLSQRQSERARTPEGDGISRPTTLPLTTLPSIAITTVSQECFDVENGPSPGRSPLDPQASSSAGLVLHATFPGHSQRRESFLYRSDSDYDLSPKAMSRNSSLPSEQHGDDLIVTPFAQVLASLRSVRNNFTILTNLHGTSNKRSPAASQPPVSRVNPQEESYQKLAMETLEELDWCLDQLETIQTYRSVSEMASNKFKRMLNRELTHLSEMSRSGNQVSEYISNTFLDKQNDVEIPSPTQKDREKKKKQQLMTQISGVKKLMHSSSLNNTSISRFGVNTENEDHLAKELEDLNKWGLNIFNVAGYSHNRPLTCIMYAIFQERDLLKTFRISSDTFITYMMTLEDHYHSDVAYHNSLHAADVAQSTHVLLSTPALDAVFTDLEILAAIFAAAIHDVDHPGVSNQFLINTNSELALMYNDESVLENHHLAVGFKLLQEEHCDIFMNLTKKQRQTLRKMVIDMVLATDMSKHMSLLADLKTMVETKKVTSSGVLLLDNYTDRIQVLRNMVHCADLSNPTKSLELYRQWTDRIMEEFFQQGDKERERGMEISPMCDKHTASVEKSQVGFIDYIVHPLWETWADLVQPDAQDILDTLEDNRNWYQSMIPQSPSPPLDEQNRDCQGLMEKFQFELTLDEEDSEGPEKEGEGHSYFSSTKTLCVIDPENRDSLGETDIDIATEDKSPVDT
Glucocorticoid receptor (Homo sapiens), sequence (P04150 whole entry, looked up, the tested form may be a part): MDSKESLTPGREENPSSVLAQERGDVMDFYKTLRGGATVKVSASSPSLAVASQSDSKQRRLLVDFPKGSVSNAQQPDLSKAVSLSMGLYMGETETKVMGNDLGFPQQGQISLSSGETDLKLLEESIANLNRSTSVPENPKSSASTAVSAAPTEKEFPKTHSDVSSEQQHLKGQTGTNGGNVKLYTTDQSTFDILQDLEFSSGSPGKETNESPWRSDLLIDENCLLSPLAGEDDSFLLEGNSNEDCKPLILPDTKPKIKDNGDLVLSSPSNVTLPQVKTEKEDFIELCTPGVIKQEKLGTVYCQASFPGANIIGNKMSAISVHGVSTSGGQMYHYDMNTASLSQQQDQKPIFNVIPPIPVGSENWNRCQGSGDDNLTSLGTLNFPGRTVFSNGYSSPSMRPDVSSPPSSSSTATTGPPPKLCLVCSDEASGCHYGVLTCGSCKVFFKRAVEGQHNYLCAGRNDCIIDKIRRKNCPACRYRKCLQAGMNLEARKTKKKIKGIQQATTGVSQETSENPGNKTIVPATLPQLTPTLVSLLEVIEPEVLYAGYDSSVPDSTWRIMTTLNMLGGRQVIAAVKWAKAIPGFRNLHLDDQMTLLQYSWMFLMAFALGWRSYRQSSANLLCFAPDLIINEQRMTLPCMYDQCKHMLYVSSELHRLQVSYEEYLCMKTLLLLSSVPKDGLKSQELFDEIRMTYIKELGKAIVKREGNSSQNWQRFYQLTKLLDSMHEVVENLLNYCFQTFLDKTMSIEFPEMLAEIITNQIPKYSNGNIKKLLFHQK
Cytochrome P450 3A4 (Homo sapiens), sequence (P08684 whole entry, looked up): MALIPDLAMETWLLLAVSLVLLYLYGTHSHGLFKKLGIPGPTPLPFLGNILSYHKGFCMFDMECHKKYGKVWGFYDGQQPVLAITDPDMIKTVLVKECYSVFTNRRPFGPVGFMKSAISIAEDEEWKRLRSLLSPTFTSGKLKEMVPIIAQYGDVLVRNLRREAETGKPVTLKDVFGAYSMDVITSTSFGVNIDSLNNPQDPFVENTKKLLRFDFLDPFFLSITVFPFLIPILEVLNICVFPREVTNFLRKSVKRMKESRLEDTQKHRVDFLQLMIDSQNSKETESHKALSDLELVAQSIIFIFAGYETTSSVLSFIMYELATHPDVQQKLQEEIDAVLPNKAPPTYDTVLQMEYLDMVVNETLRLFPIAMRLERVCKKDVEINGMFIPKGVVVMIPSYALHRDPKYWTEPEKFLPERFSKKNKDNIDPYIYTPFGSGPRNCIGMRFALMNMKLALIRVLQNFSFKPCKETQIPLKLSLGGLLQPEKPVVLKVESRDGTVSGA
Cytochrome P450 1A2 (Homo sapiens), sequence (P05177 whole entry, looked up): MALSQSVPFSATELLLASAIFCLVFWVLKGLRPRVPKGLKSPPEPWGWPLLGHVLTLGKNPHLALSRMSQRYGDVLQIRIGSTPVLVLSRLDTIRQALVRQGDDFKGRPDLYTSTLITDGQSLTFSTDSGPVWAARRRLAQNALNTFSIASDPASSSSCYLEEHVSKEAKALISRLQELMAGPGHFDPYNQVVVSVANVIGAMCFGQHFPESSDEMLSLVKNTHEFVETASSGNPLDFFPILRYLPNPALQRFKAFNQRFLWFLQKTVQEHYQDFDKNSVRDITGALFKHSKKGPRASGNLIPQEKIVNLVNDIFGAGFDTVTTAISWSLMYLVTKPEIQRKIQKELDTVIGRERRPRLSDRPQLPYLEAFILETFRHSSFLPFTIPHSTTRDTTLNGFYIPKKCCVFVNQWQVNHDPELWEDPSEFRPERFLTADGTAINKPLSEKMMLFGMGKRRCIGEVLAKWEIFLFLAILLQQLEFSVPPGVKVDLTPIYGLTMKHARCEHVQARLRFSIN
Cytochrome P450 2C9 (Homo sapiens), sequence (P11712 whole entry, looked up): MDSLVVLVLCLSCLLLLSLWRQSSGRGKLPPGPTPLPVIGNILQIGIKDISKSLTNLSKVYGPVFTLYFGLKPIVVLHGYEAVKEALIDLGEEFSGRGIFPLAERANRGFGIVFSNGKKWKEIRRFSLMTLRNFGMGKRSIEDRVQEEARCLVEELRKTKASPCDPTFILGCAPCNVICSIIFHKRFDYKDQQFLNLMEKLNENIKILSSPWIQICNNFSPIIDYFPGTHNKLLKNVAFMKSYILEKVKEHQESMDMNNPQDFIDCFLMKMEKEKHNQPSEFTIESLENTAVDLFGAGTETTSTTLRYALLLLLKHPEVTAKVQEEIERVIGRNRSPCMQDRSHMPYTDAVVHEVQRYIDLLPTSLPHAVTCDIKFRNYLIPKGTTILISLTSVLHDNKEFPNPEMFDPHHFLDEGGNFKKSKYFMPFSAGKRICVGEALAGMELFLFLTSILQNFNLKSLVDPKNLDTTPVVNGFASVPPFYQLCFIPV
Cytochrome P450 2D6 (Homo sapiens), sequence (P10635 whole entry, looked up): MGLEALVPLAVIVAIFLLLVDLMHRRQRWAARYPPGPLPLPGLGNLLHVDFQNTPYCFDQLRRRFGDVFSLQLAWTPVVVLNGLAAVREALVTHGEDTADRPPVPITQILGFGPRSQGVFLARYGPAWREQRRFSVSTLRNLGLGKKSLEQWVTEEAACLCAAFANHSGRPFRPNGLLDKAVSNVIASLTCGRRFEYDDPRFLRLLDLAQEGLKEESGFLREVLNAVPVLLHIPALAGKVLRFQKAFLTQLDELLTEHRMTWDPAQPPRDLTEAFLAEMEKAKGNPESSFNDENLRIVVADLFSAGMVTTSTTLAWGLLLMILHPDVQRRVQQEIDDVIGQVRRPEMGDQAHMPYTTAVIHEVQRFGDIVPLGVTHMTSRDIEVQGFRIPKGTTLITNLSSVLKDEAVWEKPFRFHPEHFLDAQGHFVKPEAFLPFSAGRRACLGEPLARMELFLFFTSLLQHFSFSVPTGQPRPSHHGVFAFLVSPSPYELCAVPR
Cytochrome P450 2C19 (Homo sapiens), sequence (P33261 whole entry, looked up): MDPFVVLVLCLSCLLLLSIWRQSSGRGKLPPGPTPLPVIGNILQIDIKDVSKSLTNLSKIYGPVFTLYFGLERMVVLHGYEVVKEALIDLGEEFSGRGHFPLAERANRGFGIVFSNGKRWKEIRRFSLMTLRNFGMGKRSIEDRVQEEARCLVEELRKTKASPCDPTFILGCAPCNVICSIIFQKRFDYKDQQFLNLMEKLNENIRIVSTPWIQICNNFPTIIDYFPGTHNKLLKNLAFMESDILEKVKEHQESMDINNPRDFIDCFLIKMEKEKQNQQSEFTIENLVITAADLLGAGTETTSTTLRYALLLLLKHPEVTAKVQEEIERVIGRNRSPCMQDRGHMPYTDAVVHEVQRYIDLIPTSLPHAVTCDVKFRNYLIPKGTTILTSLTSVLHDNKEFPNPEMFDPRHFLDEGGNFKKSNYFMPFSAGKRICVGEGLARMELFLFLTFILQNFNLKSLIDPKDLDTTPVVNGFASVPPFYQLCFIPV
DNA dC->dU-editing enzyme APOBEC-3G (Homo sapiens), sequence (Q9HC16 whole entry, looked up): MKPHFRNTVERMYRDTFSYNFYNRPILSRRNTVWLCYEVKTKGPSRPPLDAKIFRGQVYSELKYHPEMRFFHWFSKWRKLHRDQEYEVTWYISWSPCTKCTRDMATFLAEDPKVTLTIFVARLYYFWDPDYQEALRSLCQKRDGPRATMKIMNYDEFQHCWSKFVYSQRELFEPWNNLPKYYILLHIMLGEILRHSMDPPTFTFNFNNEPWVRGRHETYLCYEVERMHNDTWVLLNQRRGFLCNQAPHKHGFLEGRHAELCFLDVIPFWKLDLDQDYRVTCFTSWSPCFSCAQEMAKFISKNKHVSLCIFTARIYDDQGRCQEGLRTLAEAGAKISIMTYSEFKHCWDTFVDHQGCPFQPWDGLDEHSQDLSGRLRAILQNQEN

C=C1CC[C@@H](O)C/C1=C/C=C1\CCC[C@]2(C)[C@@H]1CC[C@H]2[C@@H](C)/C=C\[C@@H](C)C(C)C
inactive: [1] | [2] > 46 µM | [3] > 46 µM | [4] | [6]
active: [5] 20 µM | [7] 20 µM

C/C(=C\CNc1ncnc2c1ncn2[C@@H]1O[C@@H](CO)[C@@H](O)[C@H]1O)CO
inactive: [1] | [2] > 46 µM | [3] > 46 µM | [4] | [8] | [5] | [7]

C=C(CO)[C@H]1Cc2c(ccc3c(=O)c4c(oc23)COc2cc(OC)c(OC)cc2-4)O1
inactive: [1] | [2] > 46 µM | [3] > 46 µM | [8] | [5] | [6] | [7]

CN(CCc1ccc(Cl)c(Cl)c1)CCN1CCCCCC1
inactive: [2] > 46 µM | [4] | [9] | [10] | [11]
active: [1] 31.6 µM | [6] 0.126 µM

C=C1C(=O)O[C@H]2C[C@@]3(C)CCCC(=C)[C@@H]3C[C@H]12
inactive: [2] > 46 µM | [3] > 46 µM | [4]
active: [1] 20 µM | [8] 7.55 µM | [7] 2.51 µM

O=c1cc(-c2ccccc2O)oc2c(O)c(O)ccc12
inactive: [2] > 46 µM | [3] > 46 µM | [8] | [9] | [11]
active: [1] 2.51 µM | [5] 1.26 µM | [6] 15.8 µM | [7] 1.26 µM

CC(C)C[C@H](NC(=O)[C@@H](NC(=O)N[C@@H](Cc1ccccc1)C(=O)O)[C@H]1CCN=C(N)N1)C(=O)N[C@H](C=O)Cc1ccccc1
inactive: [1] | [2] > 46 µM | [3] > 46 µM | [4] | [5] | [6]

O[C@@H]1CC[C@H]2Cc3ccccc3N=C21
inactive: [2] > 46 µM | [3] > 46 µM | [4] | [8] | [5] | [7]
active: [1] 15.8 µM

CC(C)=CCC/C(C)=C/COc1c2ccoc2cc2oc(=O)ccc12
inactive: [2] > 46 µM | [3] > 46 µM
active: [1] 0.316 µM | [5] 0.0316 µM | [6] 0.0631 µM | [7] 0.01 µM

O=c1c(O)c(-c2ccc(O)c(O)c2)oc2ccccc12
active: [1] 0.251 µM
inactive: [2] > 46 µM | [3] > 46 µM | [9]

O=c1c(O)c(-c2ccc(O)c(O)c2)oc2c(OC[C@H]3O[C@@H](O)[C@@H](O)[C@H](O)[C@@H]3O)c(O)cc(O)c12
inactive: [1] | [2] > 46 µM | [3] > 46 µM | [8] | [5] | [6] | [7]
